This excerpt belongs to a sample that is enriched for hits.
Tgondii IFNg = T. gondii growth inhibition with IFN-gamma, primary screen, cell-based | actives 3.8% (n = 69,000) | activity change, negative = inhibition, % (test concentration not listed) | AID 1259416, 2018 | Toxoplasma gondii growth in IFN-gamma-treated host cells; hits give low values; in the data active = activity change below about -70%, passing the limit was not always enough;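 also: host cells are HeLa cells infected with Toxoplasma gondii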
Each line names hits and unclear results; the compound was inactive in the other large screens; ! = not confirmed by another sample.

O=C(NCC(c1cccnc1)c1c[nH]c2ccccc12)Nc1ccccc1C(F)(F)F (configuration not stated)	none
Cc1ccc2c(Cl)cc(Cl)c(O)c2n1	Tgondii IFNg -81
CC(C)(C)c1ccc(C23OC(=O)C4(CCCC4)C2OC(=O)C32CCCC2)cc1 (configuration not stated)	Tgondii IFNg -73
CCOC(=O)C1CCN(C(=O)c2oc3ccc4c(c3c2C)C(=O)CC2(CCCCC2)O4)CC1	none
COc1ccc(-c2nc(C)c(CCNS(=O)(=O)c3ccc4c(c3)CCCC4)s2)cc1OC	none
C=C(NC(=O)C(=C)NC(=O)c1csc(C2=N[C@@H]3c4csc(n4)[C@H]4NC(=O)c5csc(n5)[C@H]([C@](C)(O)[C@@H](C)O)NC(=O)[C@H]5CSC(=N5)/C(=C/C)NC(=O)[C@H]([C@@H](C)O)NC(=O)c5csc(n5)[C@]3(CC2)NC(=O)[C@H](C)NC(=O)C(=C)NC(=O)[C@H](C)NC(=O)[C@H]([C@@H](C)CC)N[C@@H]2C=Cc3c([C@H](C)O)cc(nc3[C@H]2O)C(=O)O[C@@H]4C)n1)C(N)=O	Tgondii IFNg -72
Cc1cccc(-c2nc(C)c(CCNC(=O)C(=O)Nc3ccc(F)cc3F)s2)c1	none
COc1ccc(S(=O)(=O)N2CCCc3ccccc32)cc1	Tgondii IFNg -113
COc1cccc(CNC(=O)Nc2ccc(-c3nc(-c4ccccc4)co3)cc2)c1	none
C/C=C/Cn1c(=O)c2c(nc3n2C(C)C(C)=NN3)n(C)c1=O (configuration not stated)	none
C=CCN1C(=O)CC2C1CCN2C(=O)c1cscn1 (configuration not stated)	none
CCCCC(=O)Nc1cc2nc(CCCC)n(Cc3ccccc3Cl)c2nc1C	none
O=C1NCCN(Cc2ccccc2)C12CCN(S(=O)(=O)c1ccc(F)cc1)CC2	none
Oc1ccc(Cl)c2cccnc12	none
Fc1ccccc1CN(Cc1cccnc1)Cc1ccoc1	none
Cc1nc(OCC(=O)Nc2ccc(Cl)c(C(F)(F)F)c2)c2ccccc2n1	none
COc1cc(OC2CCN(C)CC2)ccc1Nc1ncc2c(n1)n(C1CCCC1)c(=O)n2C	none
O=C(Nc1ccncc1)C12CC3CC(CC(C3)C1)C2	none
O=C1CSC(=O)N1C/C=C/CN1C(=O)CSC1=O	none
COc1ccc(-c2ccc(C(=O)N3CCCC(c4ccccc4)CC3)cn2)cc1 (configuration not stated)	none
CCN1c2cc(C)ccc2-n2cccc2C12CCN(C(=O)Nc1cc(C)cc(C)c1)CC2	none
O=c1oc2ccccc2cc1-c1csc(-c2ccccc2Cl)n1	none
Cc1ccccc1-n1nc(C)c(CN(C)Cc2n[nH]c3c2CCCC3)c1C	Tgondii IFNg -78
CC(=O)Nc1cccc(NC(=O)CCN2CCCN(C)CC2)c1	none
COCCN1C(=O)CCC12CCC(NC(=O)CC1CCCC1)CC2 (configuration not stated)	none
Cc1cccc(NC(=O)c2c(O)c3ccccc3n(-c3ccccc3)c2=O)c1C	none
CC(C)c1noc(CCNC(=O)C2(c3ccccc3F)CC2)n1	none
COc1cccc(CC2CN(CC(=O)NCc3cccs3)CCO2)c1 (configuration not stated)	none
Cc1ccc(-c2nnc(-c3ccc4c(c3)OCO4)o2)cc1	none
CC(=O)N1NC(c2ccccc2)CC1c1ccccc1 (configuration not stated)	none
Fc1ccc(N2CCCN(Cc3ccc4nonc4c3)CC2)cc1	none
O=C(OCCn1ncc2ccccc2c1=O)c1ccc(OC(F)(F)F)cc1	none
Cc1oncc1C(=O)N1CCC2OCCCC2(COCCN(C)C)C1 (configuration not stated)	none
O=C(O)CCC(=O)N1C[C@H]2CN(C(=O)c3ccco3)C[C@@H]21	none
COc1ccc(-c2ccccc2NC(=O)CCN2C(=O)CCNC2=O)cc1	none
CCCC(=O)N1CC[C@@H]2Oc3ccccc3S(=O)(=O)N(CC)[C@@H]2CC1	none
Cc1cccc(-c2nnc(-c3nc(N4CCCCC4C)c4ccccc4n3)o2)c1 (configuration not stated)	none
Cc1ccc(C)c(NC(=O)CN2C(=O)CCc3cc(S(=O)(=O)N4CCCCC4C)ccc32)c1 (configuration not stated)	none
CC(C)c1ccc(CNC(=O)CSc2cccc3cccnc23)cc1	none
COCCc1nnc(NC(=O)C2(Cc3cc(-c4ccc(C)cc4)no3)CCOCC2)s1	none
CN(C)c1ncc(-c2cncnc2)c(C2CNCCO2)n1 (configuration not stated)	none
O=C(CN1CCOCC1)Nc1ccc(Oc2ccccc2)cc1	none
CN(C)CCN1CCN(C)C2(CCN(C(=O)C3CCCO3)CC2)C1=O (configuration not stated)	none
COc1cc(NC(=O)c2ccc(Cl)cc2Cl)ccc1-c1cc2ccccc2oc1=O	Tgondii IFNg -85
CCS(=O)(=O)N1CCC2(CC1)CN(Cc1nccs1)CCO2	none
COc1ccc(CCC(=O)N2CCC3(CC2)Nc2cc(OC)ccc2-n2cccc23)cc1	Tgondii IFNg -82
CCOC(=O)C1CCN(C(=O)c2ccc(-c3csc(C4CC4)n3)cc2)CC1	none
COc1ccc2c3c(n(C)c2c1)[C@H](CO)N(C(=O)Nc1ccc(F)cc1)CC31CCN(S(=O)(=O)c2cccc(C)c2)CC1	Tgondii IFNg -74
Cc1cc(CN2CC3C[C@@H](O)CN3C[C@@H]2C)c(C)n1-c1ccc2c(c1)OCO2 (some centres not stated)	none
CCCCN(CCCNc1nc(C(=O)OCC)nc2ccccc12)c1ccccc1	Tgondii IFNg -77.9
O=C(Cc1cccc(F)c1)N1CC[C@@H](O)[C@@H]1Cc1ccccc1	none
CN(C)CC(=O)N1CC2CN(C(=O)Cc3ccc(Cl)cc3)CC21 (configuration not stated)	none
c1cc(-c2ccc(-c3ncnc4ccsc34)cc2)[nH]n1	Tgondii IFNg -82
CN(C)CC1COC2(COCCN(C(=O)N(C)C)C2)C1 (configuration not stated)	none
COc1cc2c(cc1OC)CN(CC(=O)NC(C)c1cn(C)nc1C)CC2 (configuration not stated)	none
COc1cccc(CN(Cc2n[nH]nc2-c2ccccc2)CC2CCCO2)c1 (configuration not stated)	none
CCOC(=O)C1CCN(c2nccc(OCC)n2)CC1	none
Cc1cc(C)n(-c2ncc(C#N)c(N)n2)n1	none
OC1CCC(c2nc(CCc3ccccc3)nn2-c2ccccn2)CC1 (configuration not stated)	none
COC(=O)c1ccc2c(C(=Nc3ccc(N(C)C(=O)CN4CCN(C)CC4)cc3)c3ccccc3)c(O)[nH]c2c1	Tgondii IFNg -78
O=C1CC2(CCN(c3nccs3)C2)CN1c1ccccc1 (configuration not stated)	none
Cc1ccc(S(=O)(=O)N2CCC3(CC3C(=O)Nc3cccc(F)c3)C2)cc1F (configuration not stated)	none
O=C(NCCc1cc2nc(-c3ccncc3)ccn2n1)C1CCOCC1	none
CCOc1ccc2nc(SCc3ccccc3)c(C#N)cc2c1	Tgondii IFNg -102.5
Cc1ccc2c(c1)C(=O)CC1(CCN(C(=O)C3CCCC3)CC1)O2	none
C=CCOc1ccc2c(=O)cc(C(=O)OCC)oc2c1CCC	none
Cc1nc2c(C(=O)N3CCc4[nH]nc(-c5cccc(F)c5)c4C3)cccc2[nH]1	none
Nc1ncnc2c1ncn2CCOCP(=O)(O)O	none
O=C(Nc1nccs1)c1cccc(CN2CCCCC2c2cccnc2)c1 (configuration not stated)	none
CCn1c(C)cc(C)c(C(=O)NCc2cccnc2N2CCN(C)CC2)c1=O	none
C[C@H]1c2cccc(O)c2C(=O)C2C(=O)[C@]3(O)C(=O)C(C(N)=O)C(=O)[C@@H](N(C)C)[C@@H]3[C@@H](O)[C@@H]21 (some centres not stated)	none
c1ccc(-c2cc3ccsc3s2)cc1	none
O=C(c1ccccc1)c1cc(C(=O)c2ccccc2)c(-c2ccccc2)nc1-c1ccccc1	Tgondii IFNg -89.3
CN1CCCN=C1COC(=O)C(O)(c1ccccc1)C1CCCCC1 (configuration not stated)	Tgondii IFNg -74.4!
Cc1oc(-c2ccc(Cl)cc2)nc1CN1CCCN(c2ccccc2)CC1	none

Screening results (PubChem)
